Results: PubChem BioAssay (NCATS)
Inconclusive results are not listed. Calls of active or inactive are those of the source. Unless noted, the call rests on the fitted dose curve; in most records, active means well fitted curve in the direction sought with a large enough effect; inconclusive means small, poorly fitted or top-dose-only effect, or another doubt; inactive means no such curve, though single readings can be large; an effect the other way counts as inactive or inconclusive.

Columns and labels:
[1] = qHTS to identify inhibitors of the type 1 interferon - major histocompatibility complex class I in skeletal muscle: primary screen against the NCATS Mechanism Interrogation Plate v5.0 (MIPE) Libary (AID 1347411); further: nearly all actives have a fitted effect of over 65% in size; further: potency means the concentration at half of the fitted maximal effect;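 on activity change, negative = inhibition: plate controls were vehicle for no effect and reference inhibitor for full effect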
How it was run: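 Cells were genome-edited human myoblasts carrying a HiBit tag on endogenous HLA-B. They were treated with IFN-beta (4.0 ng/ml) and titrated compounds (top 46 uM) for 24 hrs before lytic HiBiT detection.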

[2] = Primary qHTS for inhibitors of nuclear receptor binding SET domain protein 2 (NSD2) in an isogenic RCH-ACV NSD2 p.E1099K mutant (9B) (AID 1645876); further: nearly all actives have a fitted effect of over 70% in size; further: potency means the concentration at half of the fitted maximal effect; on activity change, negative = viability loss: on the % scale 0 is the no-effect control and ±100 the full control effect
[3] = Primary qHTS for inhibitors of nuclear receptor binding SET domain protein 2 (NSD2) in an RCH-ACV wild type WT cells (2C) (AID 1645877); further: nearly all actives have a fitted effect of over 70% in size; further: potency means the concentration at half of the fitted maximal effect; on activity change, negative = cell killing: on the % scale 0 is the no-effect control and ±100 the full control effect
[4] = molecular target: Glutathione peroxidase 1 (Homo sapiens) (UniProt P07203); assay: Primary qHTS Assay for Inhibitors of Recombinant Selenoprotein Glutathione Peroxidase 1 (GPX1) (AID 1845191); further: nearly all actives have a fitted effect of over 65% in size
Glutathione peroxidase 1 (Homo sapiens), sequence (P07203 whole entry, looked up): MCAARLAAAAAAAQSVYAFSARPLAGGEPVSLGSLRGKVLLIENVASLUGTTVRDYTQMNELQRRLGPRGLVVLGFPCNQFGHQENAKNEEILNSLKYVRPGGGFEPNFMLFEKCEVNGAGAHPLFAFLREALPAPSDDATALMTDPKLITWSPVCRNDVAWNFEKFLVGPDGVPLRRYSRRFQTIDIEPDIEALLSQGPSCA
How it was run: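 Recombinant GPX1 (10 nM final) was preincubated with compound for 30 min at room temperature, then reacted with 1 mM GSH, 0.5 mM CHP, 0.5 mM NADPH and 100 nM glutathione reductase; NADPH fluorescence (340/450 nm) was read at 0 and 15 min.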

[5] = molecular target: Phospholipid hydroperoxide glutathione peroxidase GPX4 (Homo sapiens) (UniProt P36969); assay: Primary qHTS Assay for Inhibitors of Recombinant Selenoprotein Glutathione Peroxidase 4 (GPX4) (AID 1845192); conditions: outcome: dose series up to 50 µM unless noted; further: series mostly up to about 50 µM; on the % scale 0 is the no-effect control and ±100 the full control effect; nearly all actives have a fitted effect of over 65% in size
Phospholipid hydroperoxide glutathione peroxidase GPX4 (Homo sapiens), sequence (P36969 whole entry, looked up): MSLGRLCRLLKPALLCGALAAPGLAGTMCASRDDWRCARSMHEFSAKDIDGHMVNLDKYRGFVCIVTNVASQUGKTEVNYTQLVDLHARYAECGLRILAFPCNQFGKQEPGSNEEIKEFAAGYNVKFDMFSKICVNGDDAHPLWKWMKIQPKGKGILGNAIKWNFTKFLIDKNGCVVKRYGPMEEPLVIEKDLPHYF
How it was run: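 GR-coupled readout: 100 nM GR, 1 mM GSH, 0.5 mM NADPH; NADPH fluorescence (ex 340/em 450 nm) read at t=0 and after 15 min RT. GPX4 200 nM, preincubated 30 min with compound; substrate 0.5 mM CHP.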

[6] = qHTS drug screen for cell cycle checkpoint inhibitors in PARPi-resistant BRCA-mutant ovarian cancer cell lines. (AID 1963452; calls by dose curve; further: potency means the concentration at half of the fitted maximal effect); conditions: PEO1/OlaR viability, CellTiter-Glo luminescence, 96 h; for Z-AUC: stronger effect = lower value
How it was run: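 PEO1, PEO4 and PEO1/OlaR ovarian cancer cells, 600 per well, exposed 96 h at 37C to a dilution series. Viability read by CellTiter-Glo luminescence, normalized to DMSO and empty wells; activity summarized as Z-AUC.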

[7] = measured here: PEO1 parental Z-AUC

For `C[C@H](NC(=O)CCC(F)(F)F)C(=O)N[C@@H]1C(=O)N(CCO)c2ncccc2-c2ccccc21`, the Potency [1] was “inactive”, the Potency [2] was “inactive” and the Potency [3] was “inactive”. The Potency [4] was “inactive”, the Potency [5] was “inactive” and the Z-AUC [6] was -0.268 (inactive). It also gave a Z-AUC [6, 7] of 0.166 and a Z-AUC ([6]; measured here: PEO4 Z-AUC) of -0.664.
For `CCO[C@@H]1OC(=O)C[C@@H]1NC(=O)[C@@H]1CCCN2C(=O)CC[C@H](NC(=O)c3nccc4ccccc34)C(=O)N12`, the Potency [1] was “inactive”, the Potency [2] was “inactive” and the Potency [3] was “inactive”. The Potency [4] was “inactive”, the Potency [5] was “inactive” and the Z-AUC [6] was -0.883 (inactive). For the same compound, the Z-AUC [6, 7] was -0.455 and the Z-AUC ([6]; measured here: PEO4 Z-AUC) was -1.09.
With `C=CC(=O)N1CCC[C@H](n2c(=O)n(-c3ccc(Oc4ccccc4)cc3)c3c(N)ncnc32)C1` the Potency [1] was “inactive”, the Potency [2] was 2.09 µM (active) and the Potency [3] was 2.09 µM (active). The Potency [4] was “inactive”, the Z-AUC [6] was -0.0902 (inactive) and the Z-AUC [6, 7] was 0.044. For the same compound, the Z-AUC ([6]; measured here: PEO4 Z-AUC) was -0.151.
In the case of `C/C(=N\NC(=S)N1CCC1)c1ccccn1`, the Potency [1] is reported as “inactive”, the Potency [2] is reported as 0.0105 µM (active) and the Potency [3] is reported as 0.0093 µM (active). The Potency [5] was “inactive”, the Z-AUC [6] was -0.969 (inactive) and the Z-AUC [6, 7] was -1.12. It also gave a Z-AUC ([6]; measured here: PEO4 Z-AUC) of -1.07.
With `CC(C)Oc1ccc(-c2nc(-c3cccc4c3CC[C@@H]4NCCO)no2)cc1C#N` the Potency [1] was “inactive”, the Potency [2] was 14.8 µM (active) and the Potency [3] was 18.6 µM (active). The Potency [4] was “inactive”, the Z-AUC [6] was -0.0463 (inactive) and the Z-AUC [6, 7] was 0.729. It also gave a Z-AUC ([6]; measured here: PEO4 Z-AUC) of 1.1.
In the case of `O=C(O)C[C@H]1CCc2c1[nH]c1ccc(OCc3ccc(C4CCCC4)c(C(F)(F)F)c3)cc21`, the Potency [1] is reported as “inactive”, the Potency [2] is reported as “inactive” and the Potency [3] is reported as “inactive”. For the same compound, the Potency [4] was “inactive”, the Z-AUC [6] was 1.56 (inactive) and the Z-AUC [6, 7] was 0.981. The Z-AUC ([6]; measured here: PEO4 Z-AUC) was 0.948.
In the case of `CCC(=O)O[C@]1(C(=O)CO)CC[C@H]2[C@@H]3CCC4=CC(=O)CC[C@]4(C)[C@H]3CC[C@@]21C`, the Potency [1] is reported as “inactive”, the Potency [2] is reported as “inactive” and the Potency [3] is reported as “inactive”. For the same compound, the Potency [5] was “inactive”, the Z-AUC [6] was 1.13 (inactive) and the Z-AUC [6, 7] was 0.73. It also gave a Z-AUC ([6]; measured here: PEO4 Z-AUC) of 1.13.
With `CN1CCN(C(=O)[C@H]2[C@@H](C(=O)O)[C@H]3CC[C@@H]2O3)CC1` the activity change, negative = inhibition [1] was -7.67% [at 8.44 µM] (inactive), the activity change, negative = viability loss [2] was 9.83% [at 9.23 µM] (inactive) and the activity change, negative = cell killing [3] was 4.4% [at 9.23 µM] (inactive). For the same compound, the outcome [4] was “inactive [at 9.52 µM]”, the Z-AUC [6] was 0.39 (inactive) and the Z-AUC [6, 7] was 0.568. The Z-AUC ([6]; measured here: PEO4 Z-AUC) was 0.663.
In the case of `CCCNC(=O)[C@H]1O[C@@H]1C(=O)N[C@H](C(=O)N1CCC[C@H]1C(=O)OC)C(C)CC` (stereo partly specified), the Potency [1] is reported as “inactive”, the Potency [2] is reported as 6.61 µM (active) and the Potency [3] is reported as 7.42 µM (active). For the same compound, the Potency [4] was “inactive”, the Z-AUC [6] was 0.833 (inactive) and the Z-AUC [6, 7] was 0.0577. The Z-AUC ([6]; measured here: PEO4 Z-AUC) was 0.0351.
With `C/C=C1\NC(=O)[C@H]2CSSCC/C=C\[C@H](CC(=O)N[C@H](C(C)C)C(=O)N2)OC(=O)[C@H](C(C)C)NC1=O` the Potency [1] was 0.0104 µM (active), the Potency [2] was 0.0074 µM (active) and the Potency [3] was 0.0066 µM (active). The Potency [4] was “inactive”, the Potency [6] was 4.9 nM (active) and the Z-AUC [6, 7] was -3.43. For the same compound, the Z-AUC ([6]; measured here: PEO4 Z-AUC) was -3.56.
For `Cc1cc(-c2cnn3c(NCC4CC(C)(O)C4)cc(Oc4cccnc4)nc23)ccc1C(=O)NC1CC1` (stereo unspecified), the activity change, negative = inhibition [1] was -24.9% [at 5.1 µM] (inactive), the Potency [2] was 0.148 µM (active) and the Potency [3] was 0.132 µM (active). For the same compound, the outcome [4] was “inactive [at 4.49 µM]”, the Z-AUC [6] was -0.227 (inactive) and the Z-AUC [6, 7] was 0.402. It also gave a Z-AUC ([6]; measured here: PEO4 Z-AUC) of -0.202.
With `CC1(C)S[C@H]2[C@H](NC(=O)[C@@H](N)c3ccc(O)cc3)C(=O)N2[C@H]1C(=O)O` the Potency [1] was “inactive”, the Potency [2] was “inactive” and the Potency [3] was “inactive”. The Potency [5] was “inactive”, the Z-AUC [6] was -0.122 (inactive) and the Z-AUC [6, 7] was 0.11. It also gave a Z-AUC ([6]; measured here: PEO4 Z-AUC) of 0.161.
In the case of `O=C(O)CCCCN(CCc1ccccc1OCc1ccc(CCc2ccccc2)cc1)Cc1ccc(C(=O)O)cc1`, the Potency [1] is reported as “inactive”, the Potency [2] is reported as “inactive” and the Potency [3] is reported as “inactive”. The Potency [4] was “inactive”, the Z-AUC [6] was 0.163 (inactive) and the Z-AUC [6, 7] was 0.492. It also gave a Z-AUC ([6]; measured here: PEO4 Z-AUC) of 0.773.
For `CCN(CC)CCNc1ccc(C)c2sc3ccccc3c(=O)c12`, the Potency [1] was 26.2 µM (active), the Potency [2] was 5.9 µM (active) and the Potency [3] was 5.25 µM (active). For the same compound, the Potency [4] was “inactive”, the Z-AUC [6] was -1.21 (inactive) and the Z-AUC [6, 7] was -0.605. It also gave a Z-AUC ([6]; measured here: PEO4 Z-AUC) of -0.562.
With `O=C1OC(COc2ccccc2[N+](=O)[O-])CC1Cc1ccccc1` (stereo unspecified) the Potency [1] was “inactive”, the Potency [2] was “inactive” and the Potency [3] was “inactive”. The Potency [4] was “inactive”, the Z-AUC [6] was -0.926 (inactive) and the Z-AUC [6, 7] was -0.0369. It also gave a Z-AUC ([6]; measured here: PEO4 Z-AUC) of -0.342.
With `O=C(/C=C/N1C[C@H]2C[C@@H]1CN2c1ccccn1)c1ccccc1O` the Potency [1] was “inactive”, the Potency [2] was “inactive” and the Potency [3] was “inactive”. For the same compound, the Potency [4] was “inactive”, the Z-AUC [6] was 1.02 (inactive) and the Z-AUC [6, 7] was 0.925. For the same compound, the Z-AUC ([6]; measured here: PEO4 Z-AUC) was 0.836.
For `CC1=NN(c2ccc(C(=O)O)cc2)C(=O)/C1=C/c1ccc(-c2cc(C)c(C)cc2[N+](=O)[O-])o1`, the Potency [1] was “inactive”, the Potency [2] was “inactive” and the Potency [3] was “inactive”. For the same compound, the Potency [5] was “inactive”, the Z-AUC [6] was 0.0308 (inactive) and the Z-AUC [6, 7] was 0.127. For the same compound, the Z-AUC ([6]; measured here: PEO4 Z-AUC) was -0.0936.
For `CCNCCS(=O)(=O)NC[C@@]1(c2ccccc2)SC(NC(=O)C(C)(C)C)=NN1C(=O)C(C)(C)C`, the Potency [1] was “inactive”, the Potency [2] was 0.0093 µM (active) and the Potency [3] was 0.0074 µM (active). The Potency [4] was “inactive”, the Potency [6] was 8.7 nM (active) and the Z-AUC [6, 7] was -2.33. It also gave a Z-AUC ([6]; measured here: PEO4 Z-AUC) of -2.54.
In the case of `O=C(/C=C\n1cnc(-c2cc(C(F)(F)F)cc(C(F)(F)F)c2)n1)NNc1ccccn1`, the Potency [1] is reported as 2.34 µM (active), the Potency [2] is reported as 3.72 µM (active) and the Potency [3] is reported as 3.32 µM (active). The Potency [5] was “inactive”, the Z-AUC [6] was -0.821 (inactive) and the Z-AUC [6, 7] was -1.43. The Z-AUC ([6]; measured here: PEO4 Z-AUC) was -1.79.
With `C=C1C[C@H]2C=Nc3cc(OCCCOc4cc5c(cc4OC)C(=O)N4CC(=C)C[C@H]4C=N5)c(OC)cc3C(=O)N2C1` the Potency [1] was “inactive”, the Potency [2] was “inactive” and the Potency [3] was “inactive”. For the same compound, the Potency [4] was “inactive”, the Z-AUC [6] was 1.4 (inactive) and the Z-AUC [6, 7] was 0.729. The Z-AUC ([6]; measured here: PEO4 Z-AUC) was 0.852.
In the case of `CC(C)n1cc(-c2ccc3c(c2)N(C)CC3)c2c(NS(=O)(=O)c3ccn(C)n3)ccnc21`, the Potency [1] is reported as “inactive”, the Potency [2] is reported as “inactive” and the Potency [3] is reported as “inactive”. The Potency [4] was “inactive”, the Z-AUC [6] was 1.52 (inactive) and the Z-AUC [6, 7] was 0.948. For the same compound, the Z-AUC ([6]; measured here: PEO4 Z-AUC) was 0.671.
With `CO[C@H]1/C=C/O[C@@]2(C)Oc3c(C)c(O)c4c(O)c(c5c(nc6cc(C)ccn65)c4c3C2=O)NC(=O)/C(C)=C\C=C\[C@H](C)[C@H](O)[C@@H](C)[C@@H](O)[C@@H](C)[C@H](OC(C)=O)[C@@H]1C` the Potency [1] was “inactive”, the Potency [2] was 20.9 µM (active) and the Potency [3] was 23.5 µM (active). The Potency [4] was “inactive”, the Z-AUC [6] was -0.712 (inactive) and the Z-AUC [6, 7] was -1.19. The Z-AUC ([6]; measured here: PEO4 Z-AUC) was -1.09.
